A selection: hits, their analogues and other compounds. The true share with any hit is near 1%.
gsp antag – antagonizes gsp, the McCune-Albright syndrome mutation | gsp-mutant cells, cAMP HTRF, 30 min | Potency, µM (doses to about 76.9 µM), inactives show top-dose activity change, negative = inhibition, hits mostly inhibitors | 0.4% of 340,000 active | AID 624288; calls by dose curve; cell line not stated here;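 note: intracellular cAMP measured with PDE inhibitor Ro 20-1724 present during compound exposure; potency is the fitted concentration of half-maximal effect; % is set by controls: 0 for no effect and ±100 for the full control effect; nearly all actives have a fitted effect of over 65% in size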
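HTRF cAMP measurement after 30 min RT detection following 30 min, 37C compound treatment alongside […] (added as 300 uM solution) in G418-selected cells seeded at 2000/well and grown 16–24 h.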
RXFP1 antagonist – blocks the human relaxin receptor RXFP1; Q9HBX9; HEK293-RXFP1, relaxin-stimulated cAMP HTRF, 30 min; hits give low values; activity change, negative = inhibition, % at 57.5 µM; 0.59% of 350,000 active; AID 1259400;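 active = activity change of -60% or lower, but not beyond a set lower limit; inconclusive = change between -60% and -40%, or beyond the set limit; inactive = change above -40%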; note: % is set by controls: 0 for no effect and ±100 for the full control effect
gsp agonist – gsp mutant agonism; gsp mutant cells, cAMP HTRF, 30 min; Potency, µM (doses to about 76.9 µM), for the others: top-dose activation (cAMP increase), most hits filed as activators; 0.13% of 340,000 active; AID 624287; active = well fitted activation curve with a large enough effect; inconclusive = small, poorly fitted or top-dose-only effect, or another doubt; inactive = no such curve, though single readings can be large or run the other way; cell line not stated here;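 note: phosphodiesterase inhibitor Ro 20-1724 added with compounds to block cAMP breakdown; potency is the fitted concentration of half-maximal effect; nearly all actives have a fitted effect of over 60% in size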
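Cells in DMEM/10% FBS with G418 were pretreated with compounds in DMSO plus […] (300 uM stock) for 30 min at 37C. cAMP was measured by HTRF (cAMP-d2 plus anti-cAMP antibody-K) after 30 min at room temperature.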
RXFP1 agonist – agonists of human relaxin receptor RXFP1. Q9HBX9. HEK293T-RXFP1 cAMP TR-FRET, 30 min; response scale: percent of porcine relaxin response, buffer zero. Potency, µM (top dose mostly 57.5 µM), for inactives: at the top dose activation, most hits filed as activators. 0.3% of 370,000 active. AID 2676; note: potency is the fitted concentration of half-maximal effect; % is set by controls: 0 for no effect and ±100 for the full control effect; nearly all actives have a fitted effect of over 60% in size
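HEK293T cells stably expressing RXFP1 were pretreated with the PDE4 inhibitor Ro 20174, exposed to compounds for 30 min at 37C, lysed, and cAMP was read by TR-FRET. Data normalized to buffer (basal) and 29 nM porcine relaxin (100%).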
PTHR1 ag – agonists of human PTHR1 parathyroid hormone receptor | Q03431 | HEK293 GP2 PTHR1 cells, GloSensor cAMP luminescence, 1 h | Potency, µM (titrated, usually from 115 µM), without a hit: top-dose activation, most hits filed as activators | 0.075% of 410,000 active | AID 743266; note: potency is the fitted concentration of half-maximal effect; nearly all actives have a fitted effect of over 55% in size
Target sequence (Q03431 whole entry, looked up): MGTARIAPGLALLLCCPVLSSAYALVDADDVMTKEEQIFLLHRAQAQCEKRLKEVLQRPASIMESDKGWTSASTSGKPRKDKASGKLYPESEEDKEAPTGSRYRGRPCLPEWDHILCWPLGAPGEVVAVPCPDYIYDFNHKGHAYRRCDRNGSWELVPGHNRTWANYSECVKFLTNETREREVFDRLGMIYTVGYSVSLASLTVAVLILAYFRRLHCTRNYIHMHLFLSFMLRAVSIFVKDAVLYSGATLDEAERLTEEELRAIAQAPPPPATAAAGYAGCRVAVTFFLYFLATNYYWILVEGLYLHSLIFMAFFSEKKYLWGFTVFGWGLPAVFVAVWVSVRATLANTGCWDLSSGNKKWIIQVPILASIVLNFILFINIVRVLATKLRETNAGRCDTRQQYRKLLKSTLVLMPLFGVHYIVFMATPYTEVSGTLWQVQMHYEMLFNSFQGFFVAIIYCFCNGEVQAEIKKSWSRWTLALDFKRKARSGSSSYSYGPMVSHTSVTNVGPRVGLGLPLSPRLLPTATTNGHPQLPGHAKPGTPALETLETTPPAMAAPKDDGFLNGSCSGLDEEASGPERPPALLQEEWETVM
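HEK-293-derived GP2 cells expressing PTHR1 and a GloSensor cAMP reporter, 3,000/well, plated overnight, given luciferin plus IBMX (each 0.5 mM as added) for 1 h at 37 °C, then compound for 1 h at 37 °C. Luminescence was read after 15 min at room temperature.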
An asterisk follows results filed as active; i = inactive; u = inconclusive; x = not tested or not shown; [ ] = dose if it differs, or a comment. Unless noted, calls come from the whole dose curve; as a rule, active = well fitted curve in the direction sought with a large enough effect; inconclusive = small, poorly fitted or top-dose-only effect, or another doubt; inactive = no such curve, though single readings can be large; an effect the other way counts as inactive or inconclusive.

SMILES	gsp antag	RXFP1 antagonist	gsp agonist	RXFP1 agonist	PTHR1 ag
Cc1ccc(OCC(=O)NNC(=O)C2CCN(c3ncnc4sc(C)c(C)c34)CC2)cc1	-25%	-8	38%[15.4 µM]	2%	-25%
CC1CCCC(NC(=O)CSc2ccc(F)cc2)C1C (centres undefined)	-4%	-1	-1%	-1%	-5%
CC(=O)C1=C(c2ccc(Cl)c(Cl)c2)N(C(C)=O)n2cnnc2S1	x	-83*	x	4%	-2%
O=C(O)c1ccc2c(c1)C(=O)N([C@@H](Cc1ccc(O)cc1)C(=O)O)C2=O	x	x	x	2%	x
COc1ccc(-c2n[nH]c(C(F)(F)F)c2-c2cc3ccccc3o2)c(O)c1	-24%	-69*	-2%	-1%	-32%[57.5 µM]
Cc1ccc(S(=O)(=O)c2nnn3c2nc(N2CCN(c4ccc(F)cc4)CC2)c2cc(Cl)ccc23)cc1C	x	-1	x	27%	i
COC(=O)c1cc(NC(=O)Cn2ncc3c([nH]c4ccccc43)c2=O)cc(C(=O)OC)c1	x	13	x	-1%	i
Cc1ccc2oc3c(c(=O)c2c1)C(c1ccc(F)cc1)N(Cc1ccc2c(c1)OCO2)C3=O (centres undefined)	x	-5	x	-3%	18%
Cc1cc(NC(=O)CSc2nc(CCC3CCCC3)nc3ccccc23)no1	8%	4	10%	8%	i
CC(Oc1ccccc1)C(=O)Nc1nc(-c2ccncc2)cs1 (centres undefined)	8%	-3	-10%	-1%	-22%
CCN(CC)C(=O)c1sc2[nH]c(=S)n(-c3ccccc3)c(=O)c2c1C	1%	-67*	u	11%	-8%[57.5 µM]
Cc1ccc(C(=O)N2CCc3cc(CNC(=O)c4ccnn4C)ccc32)cc1	x	5	x	0%	-28%
Cc1[nH]nc(-c2ccc(O)c(C)c2O)c1-c1cnn(-c2ccccc2)c1	-3%	-87*	-66%	1%	-1%[57.5 µM]
O=C(CCc1nnc2ccc(N3CCC4(CC3)OCCO4)nn12)NCc1ccc(F)cc1	3%	22	u	16µM*	i
Cc1cc(C)cc(NC(=O)Cn2cc(S(=O)(=O)NC(C)(C)C)c(S(=O)(=O)NC(C)(C)C)c2)c1	x	-13	x	-1%	-19%
COc1cccc(/C=N/Nc2nccnc2Cl)c1O	-1%	-70*	-28%	0%	-17%
O=C(CN1C(=O)/C(=C/c2ccc(F)cc2)SC1=S)NC1CCS(=O)(=O)C1 (centres undefined)	-4%	-67*	u	-3%	-1%
CCOC(=O)c1c(NC(=O)C(C)OC(=O)c2ccc(NC(=O)CC#N)cc2)sc2c1CCCC2 (centres undefined)	-15%	1	4%	1%	-6%
COc1ccc(-c2nc3ccccc3o2)cc1NC(=O)C(C)(C)Oc1ccc(Br)cc1	x	x	x	-4%	-10%
CCOc1ccc(/C=C/[N+](=O)[O-])c2ccccc12	-2%	-69*	5%	2%	-16%[57.5 µM]
Cc1ccc2nc(SCC(=O)N/N=C/c3ccco3)cc(C)c2c1	-9%	-17	34%[15.4 µM]	2%	-7%
Cc1ccn2c(NCc3ccccc3)c(-c3cccs3)nc2c1	-25%	-77*	3%[15.4 µM]	10%	-11%
CSc1nc(N)nc(SCC(=O)Nc2cccc(F)c2)c1C#N	28µM*	-6	-2%	16%	-31%
CCCCCC(O)(c1ccccc1)C(CN1CCOCC1)c1ccccc1 (centres undefined)	0%	-64*	-22%	0%	-9%
Cc1nc(S(=O)(=O)N2CCN(c3cccc(Cl)c3)CC2)cn1C	x	x	x	2%	-22%
Cc1cc(NC(=O)c2ccc(-c3ccccc3[N+](=O)[O-])o2)no1	-4%	-3	-1%	x	-38%
CC(OC(=O)c1ccc(O)cc1)C(=O)Nc1nc(-c2ccccc2)cs1 (centres undefined)	u	-85*	-24%	0%	-43%
Cc1ccc(S(=O)(=O)Nc2ccccc2/C=N/c2nc3ccccc3n2C(C)C)cc1	-17%	-64*	-3%[15.4 µM]	0%	-7%
